Screens (PubChem BioAssay)
The list is not random: actives were taken first. Their share in the collection is about 10%.
RORg inh: ROR gamma (mouse) transcription inhibition. Drosophila S2 Gal4-RORgamma UAS-luciferase reporter, 20 h. 310,000 compounds, 5.4% hits. Potency, µM (doses to about 53.6 µM), most hits filed as inhibitors. P51450; further: nearly all actives have a fitted effect of over 60% in size
Target sequence (P51450 whole entry, looked up, the tested form may be a part): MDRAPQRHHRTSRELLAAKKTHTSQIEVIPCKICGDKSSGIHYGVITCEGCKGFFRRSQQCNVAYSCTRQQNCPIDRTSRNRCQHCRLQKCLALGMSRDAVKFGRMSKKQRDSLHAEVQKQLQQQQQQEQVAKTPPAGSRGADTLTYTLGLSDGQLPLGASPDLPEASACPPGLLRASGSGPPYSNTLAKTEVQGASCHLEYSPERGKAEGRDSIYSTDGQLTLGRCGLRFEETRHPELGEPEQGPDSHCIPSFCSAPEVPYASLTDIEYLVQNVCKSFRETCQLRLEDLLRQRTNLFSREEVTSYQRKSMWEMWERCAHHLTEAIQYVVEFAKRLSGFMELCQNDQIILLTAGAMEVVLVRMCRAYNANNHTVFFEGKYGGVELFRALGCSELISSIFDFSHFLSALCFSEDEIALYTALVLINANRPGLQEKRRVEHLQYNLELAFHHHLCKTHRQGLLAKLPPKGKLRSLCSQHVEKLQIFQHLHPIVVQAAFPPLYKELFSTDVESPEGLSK
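Compounds are pin-transferred onto Drosophila Schneider cells expressing a copper-inducible Gal4–ROR gamma transactivation domain fusion. After 1 hr, copper sulfate is added to 700 uM final; luciferase is read 20 hr later.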
KB-V1 MDR tox: kills drug-selected multidrug resistant KB-V1 cells | KB-V1 MDR cells viability, CellTiter-Glo, 72 h | 400,000 compounds, 3.4% hits | Potency, µM (series often up to 46.1 µM), usual class: cytotoxic; further: nearly all actives have a fitted effect of over 60% in size
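Potencies derive from concentration-effect curves fitted to normalized luminescence (CellTiter-Glo) of KB-V1 cells treated for 72 h at 37 degrees C in phenol-red-free DMEM containing 10% FBS.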
SW480 rereplic: induces DNA re-replication in SW480 colon adenocarcinoma cells | SW480 DNA re-replication, Hoechst DNA content imaging, 48 h | Potency, µM (titrated, usually from 46.1 µM), usual class: activators | 340,000 compounds, 1.8% hits; further: nearly all actives have a fitted effect of over 55% in size
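Hoechst fluorescence of nuclei (405 nm excitation, 500-530 nm emission) measured by plate-scanning imager after 48 hr compound exposure at 37 C; re-replication scored as increased number of nuclei with elevated intensity.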
Gal4-VP16 FLuc: Gal4-VP16 reporter inhibition counter-screen; 310,000 compounds, 3.5% hits; AID 2546; Drosophila S2 Gal4-VP16 UAS-luciferase, luminescence, 20 h; Potency, µM (top dose mostly 53.6 µM), hits mostly inhibitors;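 further: Gal4-VP16 expression switched on by copper sulfate through the metallothionein promoter; nearly all actives have a fitted effect of over 50% in size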
MCF10A rereplic: inducers of DNA re-replication in MCF 10A breast cells | MCF 10A DNA re-replication, Hoechst nuclear intensity, 48 h | Potency, µM (highest dose often 46.1 µM), most hits filed as activators | 350,000 compounds, 2.9% hits | AID 624296; further: nearly all actives have a fitted effect of over 50% in size
KB-3-1 cytotox: kills parental KB-3-1 adenocarcinoma cells. KB-3-1 viability, CellTiter-Glo ATP luminescence, 72 h. 400,000 compounds, 1.4% hits. Potency, µM (highest dose often 46.1 µM), usual class: cytotoxic; further: nearly all actives have a fitted effect of over 60% in size
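Cells are dispensed, compounds pinned in, plates held at 37 °C for 72 h, then CellTiter-Glo is added and luminescence read after 10 minutes. Cell line: parental KB-3-1 in phenol-red-free DMEM, 10% FBS.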
Hits are given with their value; . = inactive; ? = inconclusive; / = no result given; ! = not confirmed by another sample; [ ] = another dose, or the depositor's remark. The call rests on the fitted dose curve; in most records, active means well fitted curve in the direction sought with a large enough effect; inconclusive means small, poorly fitted or top-dose-only effect, or another doubt; inactive means no such curve, though single readings can be large; an effect the other way counts as inactive or inconclusive.

SMILES	RORg inh	KB-V1 MDR tox	SW480 rereplic	Gal4-VP16 FLuc	MCF10A rereplic	KB-3-1 cytotox
CCN1C/C(=C/c2ccc(OC)c(O)c2)C(=O)/C(=C/c2ccc(OC)c(O)c2)C1	6.31µM	?	?	?	?	.
Cc1ccc(S(=O)(=O)N2CCOCC2)cc1C(=O)Nc1ccc(N2CCCCCC2)cc1	/	?	.	/	?	3.66µM
O=C(CSc1ncccc1-c1nc2ccccc2[nH]1)NCc1ccco1	.	.	?	.	.	.
Cc1nn2c(N3CCN(C)CC3)c3c(nc2c1-c1ccccc1)CCCC3	.	.	.	.	?	.
CCSc1nnc(NC(=O)c2csc3c2CCCC3)s1	.	.	15µM	?	?	.
CCO[C@@H]1OC(C(=O)NCc2ccccc2)=C[C@H](c2ccc(C(F)(F)F)cc2)[C@H]1CCCO	.	.	?	.	2.91µM	.
NC(Cn1ccc(=O)c(O)c1)C(=O)O (centres undefined)	.	/	/	.	/	/
CC1CCc2c(sc3nc(SCC(=O)NCc4ccco4)nc(N)c23)C1 (centres undefined)	?	13µM	.	.	?	?
Cc1ccc(Cn2cnc3c(oc4ccccc43)c2=O)cc1	/	.	/	/	/	.
Cc1nc(C)c(-c2csc(Nc3ccc(N)cc3)n2)s1	.	.	.	.	.	.
COc1ccc(N2C(=O)CS(=O)(=O)C23C(=O)N(Cc2ccc(F)cc2)c2ccc(C)cc23)cc1 (centres undefined)	/	?	/	/	/	.
C[C@H](O)Cc1cc2ccccc2c(=O)o1	/	.	.	/	2.91µM	.
CCN(CC)c1ccc(/C=N/NC(=O)c2nnn(-c3nonc3N)c2-c2ccc(C)cc2)cc1	12.6µM	.	.	?	.	.
CC(=O)Nc1ccc(-c2ccnc3c2CC(C(=O)NCC2CCOCC2)O3)cc1 (centres undefined)	/	.	/	/	/	5.8µM
O=C(CCCNS(=O)(=O)c1cccc2nsnc12)NCCc1ccccc1	.	.	.	.	.	.
Cc1ccc(/C=N/NC(=O)c2ccoc2C)s1	?	.	.	?	.	.
O=C(O)c1cccc(NC(=S)N/N=C/c2ccccc2OCc2cccc(Br)c2)c1	11.2µM	.	.	.	?	.
COc1cc2nc(CN(CCC(C)C)Cc3nc4cc(OC)c(OC)cc4c(=O)[nH]3)[nH]c(=O)c2cc1OC	0.79µM	.	.	6.3µM	.	.
CNC(=O)COC(=O)/C=C/c1cn(-c2ccccc2)nc1-c1ccc2c(c1)OCCO2	.	.	.	.	.	.
COc1ccc(S(=O)(=O)N2CCOCC2)cc1NS(=O)(=O)c1ccc(F)c(F)c1	/	23.1µM	.	/	.	.
c1ccc(-c2cc(-c3ccccc3)n3ncnc3n2)cc1	.	.	.	.[10 µM]	.	.
CCN(CC)S(=O)(=O)c1ccc(C(=O)NC(=S)N(CCO)Cc2ccccc2)cc1	1.12µM	.	.	3.16µM	?	.
CCCCCCCCCCCCCCC(F)C(=O)O (centres undefined)	.	/	/	.	/	/
C[C@H](NC(=O)c1nc[nH]c1C(=O)NCC(=O)OC(C)(C)C)C(=O)OC(C)(C)C	13µM	.	.	?	.	.
O=C1CC(c2ccc(F)cc2)Sc2ccccc2N1 (centres undefined)	.	.	.	.	?	.
SMILES	RORg inh	KB-V1 MDR tox	SW480 rereplic	Gal4-VP16 FLuc	MCF10A rereplic	KB-3-1 cytotox
COc1ccccc1N(C)S(=O)(=O)c1ccc(C(=O)N(C)Cc2cccc(F)c2)cc1	/	.	/	/	/	.
Nc1ccc2nc(-c3ccc(Cl)cc3)[nH]c2c1	?	.	.	?	?	18µM
S=C(NCCC1=CCCCC1)NCc1ccco1	7.08µM	?	.	?	.[9.22 µM]	.
O=C(Cn1ncc(Cl)c(Cl)c1=O)NC(=O)NC1CCCCC1	/	?	13µM	/	8.2µM	?
CCOc1cc(Br)c(CC(=O)NC2CCCCCC2)cc1OCC	.	10µM	.	.	?	.
O=C(NCCc1ccc(Cl)cc1)C1CCN(Cc2cc3ccccc3n2Cc2ccccc2)CC1	/	.	/	/	/	.
COc1ccccc1CCNC(=O)C(=O)NCC(c1cccnc1)N1CCN(c2ccccc2)CC1 (centres undefined)	/	.	/	/	/	?
COc1ccc(C(=O)/C=C/c2ccc(O)cc2)cc1	0.32µM	.	.	2µM	.	.
Cc1cc(NC(=O)COC(=O)c2cccc(OCc3ccccc3)c2)no1	.	.	.	.	.	.
CCCCC(=O)NC(=S)Nc1ccc(Cl)c(C(=O)O)c1	.	.	.	.	.	.
CSc1nc2nc3c(cn2n1)C(=O)CC(c1ccccc1)C3 (centres undefined)	.	13µM	.	.	.	.
CC1CCN(c2ccccc2NC(=S)NC(=O)c2cccs2)CC1	2.2µM	.	.[9.22 µM]	6.3µM	10µM	.
Cc1ccc(NC(=O)C2(C)CCN2Cc2cccc3c2OCO3)cc1O (centres undefined)	/	?	/	/	/	.
Nc1ccc2nc(-c3cccc(-c4nc5ccc(N)cc5[nH]4)c3)[nH]c2c1	.	.	.	.	.	.
COc1ccc(C(=O)NC2CCCc3ccccc32)cc1[N+](=O)[O-] (centres undefined)	.	5.8µM	?	.	?	?
COC(=O)/C(=C(O)\C=C\c1ccccc1[N+](=O)[O-])c1nc2ccccc2[nH]1	7.9µM	.	.	?	.	.
